Test results reported in PubChem BioAssay (NCATS).
“And” between values parts separate entries of the source, which are not always exact repeats. Equal entries are not always repeated. Results filed as inconclusive are left out. Values without a mark were called inactive. The source made the active and inactive calls. The call rests on the fitted dose curve; in most records, active means well fitted curve in the direction sought with a large enough effect; inconclusive means small, poorly fitted or top-dose-only effect, or another doubt; inactive means no such curve, though single readings can be large; an effect the other way counts as inactive or inconclusive.

test: qHTS assay to identify small molecule inhibitors of chordoma cells - UCH-2 (AID 1259356); settings: UCH-2 chordoma viability, CellTiter-Glo ATP luminescence, 48 h; series mostly up to 46.1 µM; activity change, negative = inhibition: at the top concentration; further: on the % scale 0 is the no-effect control and ±100 the full control effect

SMILES	activity change, negative = inhibition
CC[C@]1(O)CC[C@H]2[C@@H]3CCC4=CCCC[C@@H]4[C@H]3CC[C@@]21C	-15.6%
C[N+]1(CCC(C(N)=O)(c2ccccc2)c2ccccc2)CCCCC1	10.1%
CCC1(CC)C(=O)NC(=O)NC1=O	1.55%
NC(=O)CN1CCCC1=O	12.6% [at 20.6 µM]

test: P-glycoprotein substrates identified in KB-3-1 adenocarcinoma cell line, qHTS therapeutic library screen (AID 1346986); settings: KB-3-1 parental cells viability, CellTiter-Glo, 72 h; at 44.5 µM (top of the series); further: nearly all actives have a fitted effect of over 60% in size
Method in brief: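 Dose-response cytotoxicity, KB-3-1 vs P-gp-high KB-8-5-11, no colchicine in assay medium. Read: CellTiter-Glo at 72 h.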

SMILES	outcome
CC[C@H]1C[C@H]2[C@@H]3CCC4=CC(=O)CC[C@@H]4[C@H]3CC[C@]2(C)[C@H]1O	inactive
COc1ccc2c(C(=O)c3ccc(Cl)cc3)c(C)n(CC(=O)O)c2c1	inactive
O=C(N[C@H]1N=C(c2ccccc2F)c2cccc3c2N(CC3)C1=O)c1cc2ccccc2[nH]1	inactive

test: P-glycoprotein substrates identified in KB-8-5-11 adenocarcinoma cell line, qHTS therapeutic library screen (AID 1346987); settings: KB-8-5-11 (P-gp overexpressing) viability, CellTiter-Glo, 72 h; series mostly up to 44.5 µM; activity change, negative = cytotoxicity: at the top concentration; further: nearly all actives have a fitted effect of over 65% in size; further: potency means the concentration at half of the fitted maximal effect; on activity change, negative = cytotoxicity: on the % scale 0 is the no-effect control and ±100 the full control effect
Method in brief: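 Human cervical adenocarcinoma KB-8-5-11 cells, selected in colchicine to over-express P-gp and assayed without it, were exposed for 72 h to titrated compounds. An ATP-based luminescent viability signal gave AC50.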

SMILES	Potency	activity change, negative = cytotoxicity	outcome
CC[C@]1(O)CC[C@H]2[C@@H]3CCC4=CCCC[C@@H]4[C@H]3CC[C@@]21C	6.51 µM (active)		
CC(Cc1ccc2c(c1)OCO2)NO (stereo unspecified)		-11.9% [at 93.4 µM]	
CCOC(=O)c1ncn2c1CN(C)C(=O)c1c(I)cccc1-2			inactive
CCC(=O)OC1(c2ccccc2)CCN(C)CC1		-2.52% [at 93.4 µM]	
CCC(OC(C)=O)C(CC(C)NC)(c1ccccc1)c1ccccc1 (stereo unspecified)	20 µM (active)		
COc1ccc(OC)c(CC(C)N)c1 (stereo unspecified)		-17% [at 93.4 µM]	
C[C@]12CC[C@H]3[C@@H](CCC4=CC(=O)CC[C@@H]43)[C@@H]1CC[C@@H]2O	2.91 µM (active) and 5.8 µM (active)		
C[N+]1(CCC(C(N)=O)(c2ccccc2)c2ccccc2)CCCCC1		3.73%	
COc1ccc2c(C(=O)c3ccc(Cl)cc3)c(C)n(CC(=O)O)c2c1			inactive
Cc1nnc2n1-c1sc(CCC(=O)N3CCOCC3)cc1C(c1ccccc1Cl)=NC2	inactive		
COc1cc(CC(C)N)c(OC)cc1Br (stereo unspecified)	inactive		
CC1N=C(N)OC1c1ccccc1 (stereo unspecified)		-2.73% [at 93.4 µM]	
COc1cc(CC(C)N)cc2c1OCO2 (stereo unspecified)		-12.8% [at 93.4 µM]	
CCOP(=S)(OCC)O/N=C(\C#N)c1ccccc1		-10.4%	
C[C@H]1CNCCc2ccc(Cl)cc21		-0.461%	
O=C(O)Cc1ccccc1		2.86%	
CC[C@H]1C[C@@H]2C[C@H]3c4[nH]c5ccc(OC)cc5c4CCN(C2)[C@@H]13		-16.2% [at 93.4 µM]	
CCC1(CC)C(=O)NC(=O)NC1=O		-2.99%	
CCCCC1C(=O)NC(=O)N(C2CCCCC2)C1=O (stereo unspecified)		-2.16%	
COP(=S)(OC)Oc1ccc(S(N)(=O)=O)cc1		10.9%	

SMILES	Potency	activity change, negative = cytotoxicity	outcome
Cc1nc2ccccc2c(=O)n1-c1ccccc1Cl		-23.2% [at 93.4 µM]	
Cc1cccc(Cc2cnc[nH]2)c1C		-0.7%	
Cc1nnc2n1-c1sc(CCc3ccc(CC(C)C)cc3)cc1C(c1ccccc1Cl)=NC2C (stereo unspecified)	14.6 µM (active)		
O=C(N[C@H]1N=C(c2ccccc2F)c2cccc3c2N(CC3)C1=O)c1cc2ccccc2[nH]1		-2.69%	
O=C(CCl)c1ccc(Cl)cc1Cl	2.91 µM (active) and 11.2 µM (active)		
CCC1(c2cnc[nH]2)Cc2ccccc2C1	inactive		
COc1ccc2[nH]cc(CCN(C(C)C)C(C)C)c2c1		-28.5% [at 93.4 µM]	
CCOC(=O)NC(C)(C)Cc1ccc(Cl)cc1			inactive
COc1ccc2c3c1O[C@H]1[C@@H](O)C=C[C@H]4[C@@H](C2)N(C)CC[C@@]341		1.56% [at 93.4 µM]	
CNC(C)Cc1ccc2c(c1)OCO2 (stereo unspecified)		5.23% [at 93.4 µM]	
CNC(C)Cc1ccccc1OC (stereo unspecified)		3.69%	
CN(C)CCc1c[nH]c2ccc(O)cc12		-14.6% [at 93.4 µM]	
O=C(O)CCCCCCNC1c2ccccc2CCc2ccccc21			inactive
NC1(c2ccccc2)CCCCC1		-2.8% [at 93.4 µM]	
COc1cc(C[C@@H](C)N)c(OC)cc1Br		-28.5% [at 93.4 µM]	
CN(C)CCc1c[nH]c2cccc(O)c12		-18.1% [at 93.4 µM]	
NC(=O)CN1CCCC1=O		-7.53% [at 17.3 µM]	
CN(C)CCc1c[nH]c2ccccc12		4.37% [at 163 µM]	
Oc1ccc([C@H]2CNCc3c2ccc(O)c3O)cc1O		-5.22%	
